The source of these data is PubChem BioAssay (EPA / NIEHS).

Results filed as inconclusive are left out. Activity calls are given as the source filed them. Rule for the calls: active = hit-call score of the fitted dose curve at least 0.9, where 1 is the maximum; inconclusive = response in the unintended direction; inactive = score below 0.9.

This assay in a line: CCTE_Harrill_HTTr_CellCount_MCF7: CCTE's Cell Proliferation Assessment for the High-Throughput Transcriptomics (HTTr) Platform, Harrill Lab (AID 2284012).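 Note: intended direction is loss of nuclei count meaning fewer cells.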 From the text:
This is a cell-based assay that evaluates cell viability and cell growth using high content imaging to count the number of Hoechst-labeled nuclei that are present in an assay well in 384-well format.This is a cell-based assay that evaluates cell viability and cell growth in MCF-7 cells. This was part of a full screening experiment. High content imaging is used to count the number of Hoechst-labeled nuclei that are present in an assay well in 384-well format.The assay component endpoint CCTE_Harrill_HTTr_CellCount_MCF7 was analyzed with bidirectional fitting relation to DMSO as the negative control and baseline of activity. Using a type of viability reporter, loss-of-signal activity can be used to understand changes in cell count. To generalize the intended target to other relatable targets, this assay endpoint is annotated to cell cycle, where the subfamily is cell count.
Chemicals were tested in MCF7 cells in an eight point dilution series with a six hour exposure duration.
Take `O=C(O)CCCC[C@@H]1SC[C@@H]2NC(=O)N[C@@H]21`: the compound was called inactive.
As for `CN(C)c1ccc(N=Nc2ccccc2C(=O)O)cc1`, the entry is “inactive”; as for `COC(=O)C1=C(C)NC(C)=C(C(=O)OCC(C)C)C1c1ccccc1[N+](=O)[O-]` (stereo not given), “inactive”.
As for `CC[C@H]1OC(=O)[C@H](C)[C@@H](O[C@H]2C[C@@](C)(OC)[C@@H](O)[C@H](C)O2)[C@H](C)[C@@H](O[C@@H]2O[C@H](C)C[C@H](N(C)C)[C@H]2O)[C@](C)(O)C[C@@H](C)C(=NOCOCCOC)[C@H](C)[C@@H](O)[C@]1(C)O`, the entry is “inactive”.
Regarding `OC1CCCCCCCCCCC1`, the call was inactive.
As for `O=c1[nH]c(=O)c2[nH]c(=O)[nH]c2[nH]1`, the entry is “inactive”; as for `CC(=O)OCC(=O)[C@@]12N=C(C)O[C@@H]1C[C@H]1[C@@H]3CCC4=CC(=O)C=C[C@]4(C)[C@H]3[C@@H](O)C[C@@]12C`, “inactive”.
As for `Nc1ncn([C@@H]2O[C@H](CO)[C@@H](O)[C@H]2O)c(=O)n1`, the entry is “inactive”; as for `CCCOC(=O)CCCCC(=O)OCCC`, “inactive”; as for `CCCCCCCC/C=C\CCCCCCCC(=O)O`, “inactive”.
Regarding `COc1ccc(-c2coc3cc(O)ccc3c2=O)cc1`, the call was inactive.
As for `CCCCCCCCCCCCCCCC(=O)OCC`, the entry is “inactive”; as for `C1CN(SSN2CCOCC2)CCO1`, “inactive”; as for `NC(=O)c1ccccc1O`, “inactive”.
For the compound `CC(C)(Oc1ccc(C2CC2(Cl)Cl)cc1)C(=O)O` (stereo not given), the result was inactive.
As for `Nc1ccc(N=Nc2ccccc2)c(N)n1`, the entry is “inactive”; as for `CC(=O)NS(=O)(=O)c1ccc(N)cc1`, “inactive”.
`C[C@]12C=CC(=O)C=C1CC[C@@H]1[C@@H]2[C@@H](O)C[C@@]2(C)[C@H]1CC[C@]2(O)C(=O)CO`: the result was inactive.
For `CCCCCCC(O)CO` (stereo not given), the outcome was inactive.
As for `C=C1C2CCC(C2)C1(C)C` (stereo not given), the entry is “inactive”; as for `CCCCC(CC)COC(=O)c1ccccc1O` (stereo not given), “inactive”.
Take `Cc1oncc1C(=O)Nc1ccc(C(F)(F)F)cc1`: the result was inactive.
As for `NC(=O)N=NC(N)=O`, the entry is “inactive”; as for `c1ccc(-c2ccccn2)nc1`, “inactive”; as for `C=C(C)[C@H]1CC=C(C)CC1`, “inactive”.
As for `CCOC(=O)N1CCC(=C2c3ccc(Cl)cc3CCc3cccnc32)CC1`, the entry is “inactive”.
As to `C1=Cc2ccccc2C1`, the outcome was inactive.
As for `CN(C)c1ccc(C(=N)c2ccc(N(C)C)cc2)cc1`, the entry is “inactive”; as for `O=c1c2ccccc2oc2ccccc12`, “inactive”; as for `O=C(Nc1ccccc1)c1ccccc1O`, “inactive”.
As for `CCCCC(CC)COC(=O)c1ccccc1` (stereo not given), the entry is “inactive”.
As for `CCCCOCCOC(=O)COc1nc(Cl)c(Cl)cc1Cl`, the entry is “inactive”; as for `CC1(C)[C@H]2CC[C@]1(C)C(=O)C2`, “inactive”.
On to `CC1(C)O[C@@H]2C[C@H]3[C@@H]4C[C@H](F)C5=CC(=O)CC[C@]5(C)[C@H]4[C@@H](O)C[C@]3(C)[C@]2(C(=O)CO)O1`, for which the result was inactive.
As for `O=C1c2cccc(O)c2C(=O)c2c(O)cc(CO)cc21`, the entry is “inactive”; as for `CCCCCC/C=C\CCCCCCCC(=O)O`, “inactive”.
As for `O=C(Nc1cccc(C(F)(F)F)c1)c1cc(Br)cc(Br)c1O`, the compound was called inactive.
As for `Cc1cc(C)c(C)cc1C`, the compound was classed as inactive.
For `CCCCCCCCCCCCCCCC[n+]1ccccc1`, the result was inactive.
As for `CC1(C)O[C@@H]2C[C@H]3[C@@H]4C[C@H](F)C5=CC(=O)C=C[C@]5(C)[C@@]4(F)[C@@H](O)C[C@]3(C)[C@]2(C(=O)CO)O1`, the entry is “inactive”.
